# Rows were chosen to be rich in hits. Some 4.8% of all compounds tested hit in one or more screens of this group.
# hgDAF-12 ag: H. glycines DAF-12 receptor agonists, primary screen, cell-based, luminescence, HEK293, GAL4 fusion, UAS-luciferase; Nuclear hormone receptor DAF-12 (Heterodera glycines), GAL4 fusion; HEK293 GAL4-hgDAF12 UAS-luciferase reporter, agonist luminescence; normalized to butyrate control; activation, % at 6.8 µM; hit rate 1.8% among 370,000;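 active means activation above a cutoff set at the mean of all screened compounds plus 3 SD, cut at about 10% in these data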;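 further: 0% = DMSO wells and 100% = sodium butyrate wells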
# SMARCA2 act: SMARCA2 (BRM) function activators, primary screen, cell-based, luminescence, high throughput | hit rate 1% among 370,000 | MG213 cells, MMTV-luciferase reporter, dexamethasone, overnight | activation, % at 9.1 µM; in the data active means activation above about 7.8%;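 further: 0% = vehicle wells and 100% = reference activator wells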
# DAX1 inh-1: DAX1 (NR0B1) inhibitors, primary screen, cell-based, HEK293, Gal4-DAX1, luciferase luminescence; hit rate 0.99% among 340,000; inhibition, % at 6.75 µM; AID 504766, 2011; HEK293 Gal4-DAX1 luciferase reporter;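 active means inhibition above the mean over all tested compounds plus 3 SD, cut at about 4.2% in these data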;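 further: 0% = DAX1-transfected cells with DMSO and 100% = empty-vector control cells with DMSO; inhibition shows as a rise in luminescence from relieved DAX1 repression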
# Target sequence (P51843 207-470 limits assumed): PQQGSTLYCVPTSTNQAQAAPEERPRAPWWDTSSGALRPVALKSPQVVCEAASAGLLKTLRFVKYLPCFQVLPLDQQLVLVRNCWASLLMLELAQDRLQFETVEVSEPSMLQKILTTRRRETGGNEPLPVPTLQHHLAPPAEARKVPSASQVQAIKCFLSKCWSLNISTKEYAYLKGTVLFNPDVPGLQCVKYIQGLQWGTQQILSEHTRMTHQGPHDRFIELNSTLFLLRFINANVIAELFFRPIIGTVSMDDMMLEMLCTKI
# ssDAF12 agonist: S. stercoralis DAF-12 nuclear receptor activators, primary screen, cell-based, luminescence, HEK293, GRIP1 co-expression, lit1-tk-luc; Nuclear hormone receptor DAF-12 (Strongyloides stercoralis); HEK293 ssDAF-12/GRIP1 lit1-tk-luc reporter; % of 3 µM dafachronic acid response; activation, % at 6.8 µM; hit rate 1% among 370,000; AID 652126, 2013;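 active means activation above the mean over all tested compounds plus 3 SD, cut at about 0.9% in these data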;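 further: 0% = DMSO-only wells and 100% = 3 µM delta7-dafachronic acid wells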
# DAX1 inh-2: DAX1 (NR0B1) inhibitors on StAR promoter, primary screen, cell-based, luminescence, SF-1 (NR5A1), full-length DAX-1; HEK293T StAR-luciferase reporter, SF-1/DAX-1 repression relief; inhibition, % at 6.8 µM; hit rate 1.1% among 370,000; AID 652010, 2013;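 active means inhibition above the mean over all tested compounds plus 3 SD, cut at about 3.6% in these data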;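 further: 0% = DAX-1 cells with DMSO and 100% = cells lacking DAX-1 with DMSO; higher inhibition means more luminescence from relief of DAX-1 repression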
# hcDAF12 agonist: H. contortus DAF-12 nuclear receptor activators, primary screen, cell-based, luminescence, HEK293, lit1-tk-luc reporter | HEK293 hcDAF-12 lit1-tk-luc reporter; 0% DMSO, 100% Δ7-dafachronic acid | activation, % at 6.8 µM | hit rate 1.4% among 370,000 | AID 652067, 2013;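 active means activation above the mean of all tested compounds plus 3 SD, cut at about 5.5% in these data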;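 further: 100% = response to 3 µM Δ7-dafachronic acid high control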
# hgDAF12 conf: H. glycines DAF-12 receptor agonists, confirmation, cell-based, luminescence, HEK293, GAL4-LBD fusion; shares compounds with hgDAF-12 ag; HEK293 GAL4-hgDAF12 luciferase reporter, agonist mode; percent of butyrate response; activation, % at 6.8 µM; hit rate 80% among 3,300;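 active means mean activation over triplicate wells above the hit cutoff derived from the earlier primary screen, cut at about 11% in these data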;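 further: 0% = DMSO low control and 100% = 2 mM sodium butyrate high control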
# LXR ag 2: LXR agonists, Gal4 luciferase reporter, confirmation, counter-screen for hgDAF-12 agonist project, cell-based, luminescence, HEK293, H. glycines campaign; 3,300 tested, under 10 active; AID 743051, 2013; shares compounds with hgDAF-12 ag; activation, % at 6.8 µM; 24 h;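 active means mean activation of the triplicate above a set limit carried over from the primary screen, none filed active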
# * hit, by the source's call; . = no result shown.
SMILES,hgDAF-12 ag,SMARCA2 act,DAX1 inh-1,ssDAF12 agonist,DAX1 inh-2,hcDAF12 agonist,hgDAF12 conf,LXR ag 2
Cn1nnc(NCc2cc(Br)ccc2OCc2ccccc2F)n1,17*,0,0,-2,0,-1,2,0
Cc1nnc(Sc2cc(NCCO)c([N+](=O)[O-])c3nonc23)s1,0,5,-1,-2,0,-2,.,.
O=C(COc1ccc(F)cc1)c1ccc2c(c1)CCCC2,14*,-3,1,0,2,2,13*,1
CCOC(=O)NC(=O)C(=CNc1cccc(C)c1)C(=O)NC(=O)OCC,-2,-1,-2,-2,0,-1,.,.
CCC[C@H]1[C@@H](OC(=O)NCc2ccco2)CC[C@@]23CCCN2C(=O)CCC[C@@H]13,-2,.,.,-2,.,-1,.,.
O=C(OCCN1CCN(C2CN(Cc3cn(Cc4ccccc4Cl)nn3)S(=O)(=O)C2)CC1)c1cc2ccccc2o1 (stereo unspecified),5,-3,.,-2,-1,-1,.,.
Oc1ccc(Cl)cc1CNc1cnc2ccccc2c1,0,0,-2,-1,0,-2,.,.
COc1ccc(/C=C/S(=O)(=O)NCC(C)C)c(CNC(=O)OC(C)(C)C)c1,-3,-4,.,-2,0,-3,.,.
COc1ccc(CN(C)C(=O)[C@@H](Cc2ccccc2)NC(=O)[C@H]2O[C@@H](n3ccc(N)nc3=O)[C@H](O)[C@@H]2O)cc1OC,0,-1,.,-1,1,0,.,.
COc1c(Cl)cccc1-c1cn2ccc(C)cc2n1,14*,4,4,1.3*,3,6.4*,15*,1
CCC(=O)N(c1ccccc1)C1CCN(C(=O)C(Cc2ccccc2)NC(C)=O)CC1 (stereo unspecified),0,-3,.,0,0,1,.,.
Cc1cc2nc(-c3ccc(SCC(=O)Nc4ccc(S(=O)(=O)NC5CC5)cc4)nc3)[nH]c2cc1C,16*,2,0,1.2*,4.5*,5.6*,17*,1
c1ccc(-c2cn3nc(-c4ccccc4)cnc3n2)cc1,17*,7,4,-1,3,2,8,0
CCOC(=O)C(Cc1c[nH]c2ccccc12)NC(=O)c1ccccc1Br (stereo unspecified),14*,1,1,-1,0,3,5,0
Brc1ccccc1C1CC(c2ccccc2)=Nc2ccccc2N1 (stereo unspecified),14*,-2,2,0,1,4,9,0
CCn1cnc2cc(NC(=O)c3ccc(C)cc3)ccc21,14*,7.9*,1,1,2,2,11*,0
O=C(CSc1nnc(-c2ccc(Cl)cc2)n1Cc1ccco1)Nc1ccc(S(=O)(=O)Nc2nccs2)cc1,1,2,.,-1,0,1,.,.
O=C(COC(=O)c1ccc([N+](=O)[O-])s1)NCc1ccccc1,-3,3,2,-1,0,1,.,.
Clc1ccccc1-c1nnc(-c2ccc3c(c2)OCO3)o1,19*,0,3,1,4,5.8*,15*,1
Cc1cccc(Cl)c1-n1nnnc1C1(C)CSCC(=O)N1Cc1ccc(F)cc1 (stereo unspecified),-2,1,.,-1,-1,0,.,.

# Source: PubChem (The Scripps Research Institute Molecular Screening Center)
